Test results from ChEMBL document CHEMBL3988442, “University of Dundee, Small-Polar-MMV Screening Library” (2021).
Hit rate of the full screen: of about 48,000 compounds, about 13,000 (27%) showed an effect of 50% or more. The list shows a part of the results.

What follows are molecules tested on Wolbachia pipientis (assay: Anti-Wolbachia Cell-Based Screen). Details: 5 µM.
Type: functional
Design: scale not given: in the data most compounds retested in dose-response had high values

SMILES | Percent Effect [%]
O=C(CN1C[C@H]2CC[C@@H]1CN(Cc1ccccn1)C2)Nc1ccccc1 | 0.8626
Cc1nnn2c1COC(CNCc1ccncc1)C2 (stereo not drawn) | -6.146
CCc1c(C)nc(SCc2ccccn2)[nH]c1=O | 110.7
O=C(c1ccccc1)N1C[C@@H]2CC[C@H](C1)N(Cc1cc(F)ccc1Cl)C2 | -19.41
CCN1CCCC(CNC(=O)C2(c3cc(C)cc(C)c3)CCC2)C1 (stereo not drawn) | 97.54
Cn1cc(C2CCCN2C(=O)CCCc2nc3ccccc3[nH]2)cn1 (stereo not drawn) | 0.1259
Cc1ccc(-n2cc(CN3CCN(C)[C@@H]4CS(=O)(=O)C[C@@H]43)cn2)cc1 | 6.274
CCN(CC(=O)N(C)C)C(=O)c1ccc(-c2nc(C)cs2)cc1 | 133.8
O=C(Cn1nc(-c2ccc(F)cc2)oc1=O)NCc1ccc(F)cc1 | -3.011
CC(C)N1CCC(c2nccnc2Nc2ncccn2)CC1 | 97.4
Cc1c[nH]c(CN(C)c2nc(C3CCCC3)nc3c2cnn3C)n1 | -9.015
COc1ccc(C(=O)N2CC[C@H](CO)[C@H](O)C2)c(C)c1 | -8.532
NC(=O)c1ccc(N2CCCCC2)c(NC(=O)c2cc(F)ccc2F)c1 | -3.666
CNC(=O)CC1CC2(CCNCC2)c2cc(F)ccc21 (stereo not drawn) | 95.41
CC(C)c1n[nH]c(C(=O)Nc2ccccn2)c1Br | 113.3
Cc1cnn(CC(=O)NCC2(O)CCCc3ccccc32)c1 (stereo not drawn) | -1.481
Cc1ccnc(CC(C)N(C)c2cc(C3CCNCC3)nc(C)n2)c1 (stereo not drawn) | 6.994
COC(=O)CCN(CC1CCOC1)C1CC1 (stereo not drawn) | -6.747
Cc1ccc(C(=O)N(C)CC(=O)NCC(F)(F)F)cn1 | 99.88
COc1nccnc1N1CCN(Cc2ccc(F)cc2)C(=O)C1 | -14.02
CN1CCCN(C(=O)c2cc3c(s2)CCN3C(=O)c2ccccc2)CC1 | -3.728
CCn1c(C2CCN(C(=O)CCc3cc(Cl)no3)CC2)nn(C)c1=O | 91.1

SMILES | Percent Effect [%]
CC1=NN(c2ccc(C(=O)OCCNC(=O)c3ccncc3)cc2)CC1 | 6.071
COc1ncnc2c1CCN(CC1CCOC1)CC2 (stereo not drawn) | -41.04
COCCN1CCC(CNC(=O)Nc2ccc(SC(F)(F)F)cc2)C1 (stereo not drawn) | -1.712
CCN1C(=O)[C@H]2CN(CC(C)C)C[C@H]2C12CCN(C(=O)NC(C)C)CC2.O=C(O)C(F)(F)F | -7.35
Nc1cc(-c2c[nH]nc2C2CCCN2CCCc2ccccc2)ccn1 (stereo not drawn) | 114.8
CC(NC(=O)CCCOc1ccccc1Cl)c1ccncc1 (stereo not drawn) | -5.122
O=c1[nH]c(NC2CCCC2)nc2nccc(-c3cccs3)c12 | -0.1995
Cn1cccc(NC(=O)N2CCC(Cc3ccccc3)C2)c1=O (stereo not drawn) | 25.6
CC(C)N(CC(N)=O)Cc1cccc(Br)c1 | -7.902
C[C@@H]1CN(S(=O)(=O)N2CCOCC2)C[C@@]1(O)C1CC1 | 13.89
OCc1ccc(OCC(F)(F)F)cc1 | 0.2216
CN(C)CC(=O)N1CCC2(CCc3ccc(-c4ccncc4)cc32)CC1.O=C(O)C(F)(F)F.O=C(O)C(F)(F)F | -5.921
O=C(CC1CC1)NCc1cn2c(n1)CN(Cc1cccc(F)c1)CC2.O=C(O)C(F)(F)F | 2.246
CCc1nc(CN2CCCN(C(=O)c3cccn3C)CC2)cs1 | -9.878
CCOC(=O)c1cnn(-c2cc(C)ccn2)c1N | -12.86
CCc1nc(CC)n(CC(=O)N(C)CC(F)(F)F)n1 | 0.1098
CCOC(=O)[C@H]1[C@@H](O)C(=O)N(C)C12CCN(C(=O)OCC)CC2 | 113.4
Cc1ccc(SCCN(C)C(=O)c2cn([C@H]3CC[C@@H](N)CC3)nn2)cc1 | 1.127
Cc1cc(C)cc(C2(C(=O)NCC(C)CN3CCCC3=O)CC2)c1 (stereo not drawn) | 2.33
Cc1cc(CN(CC(N)=O)CC(C)C)no1 | -21.97
Cn1ccnc1CNC[C@H]1Cn2cc(-c3ccccc3)nc2CO1 | -17.11
O=C(CCNS(=O)(=O)c1ccccc1)N1CCOC(c2ccccc2)C1 (stereo not drawn) | 1.988

SMILES | Percent Effect [%]
O=C(O)C(F)(F)F.O=C(O)C(F)(F)F.c1coc(CN2C[C@@H]3CN(Cc4ccoc4)CCO[C@@H]3C2)c1 | 116.5
COc1ccc(-n2nc(C(C)C)nc2Cn2cncn2)cc1 | 2.008
O=C1NCCCCC1SCc1coc(-c2cccc(F)c2)n1 (stereo not drawn) | -23.71
Cl.O=C(NC1CCCC1)C1(Cc2cc(C3CCOC3)no2)CCNCC1 (stereo not drawn) | 131.3
CN(Cc1ccsc1)C(=O)c1ccc(F)c(NS(C)(=O)=O)c1 | 0
CC(=O)N1C[C@@H]2CN(S(=O)(=O)C3CC3)CCO[C@@H]2C1 | 81.74
O=C(O)C(F)(F)F.O=C(O)C(F)(F)F.O=C(O)C(F)(F)F.c1coc(CN2C[C@@H]3OCCN(CCN4CCCC4)[C@@H]3C2)c1 | -5.292
Cc1cnn(CC2CCCN2Cc2cc(=O)n3ccccc3n2)c1 (stereo not drawn) | 2.976
COc1ccc(Cc2noc(C3=NN(C)C(=O)CC3)n2)cc1OC | -17.82
OC[C@H]1CN(Cc2c(Cl)cncc2Cl)C[C@H]1CN1CCCCCC1 | -60.78
CN(C)C(=O)CN1CCN(C(=O)c2cnn(-c3ccccc3Cl)c2)CC1 | 104.8
Clc1ccc(N2CCN(CCCN3CCCCC3)CC2)nc1 | -9.016
O=C(NCC1CC1)C1CN(C(=O)c2cnccn2)CC12CCOCC2 (stereo not drawn) | -1.801
CN(C)CCN1CCN(C)C2(CCN(c3nccs3)CC2)C1=O | -6.968
COCC(=O)N1CCC(c2nc3ccc(-c4ccccc4)cn3n2)CC1 | 4.971
O=C1N(CCCc2ccccc2)CCCC1(O)CNCC1CCCCC1 (stereo not drawn) | 25.76
CN(C)CCn1c2c(ccc1=O)CC(NCc1cnn(C)c1)CC2.O=C(O)C(F)(F)F.O=C(O)C(F)(F)F (stereo not drawn) | 92.68
CC(C)(C)C(=O)N1CCCC1c1nccnc1Cl (stereo not drawn) | 155.8
CC(c1nncn1C)n1cc(-c2cc(CN3CCCC3)cs2)nn1 (stereo not drawn) | 2.3
Cn1cc(C(=O)Nc2cccc(CCN3CCCC3)c2)ccc1=O | -2.076
CCCn1cc(C(=O)NC(CC(=O)O)c2ccccc2F)c(C)n1 (stereo not drawn) | -6.071
CN(CCOc1cccc(F)c1)Cc1nc2c(cnn2C)c(=O)[nH]1 | 123

SMILES | Percent Effect [%]
O=C(c1ccccc1)N1CCCC(Nc2ccc(F)cc2)C1 (stereo not drawn) | -11.95
C[C@@H]1CN(C(=O)Cn2ccc3ncccc3c2=O)C[C@H](C)O1 | -28.32
CC(C)SCc1cccc(NC2CCN(C)C2=O)c1 (stereo not drawn) | -2.094
Cc1nccn1CCCC(=O)N1CCC(Nc2cccnn2)CC1 | 11.87
Cc1cccc(N2CCN(C(=O)CN3CCN(CCO)CC3)CC2)c1 | -11.5
O=C1N(CCc2ccccc2)CCCC12CCN(C(CO)CO)C2 (stereo not drawn) | -2.358
CCc1nnsc1C(=O)N1CCCC(COc2ccc(F)cc2)C1 (stereo not drawn) | -1.511
CC(=O)N1CCC(c2nccnc2-c2ccc(F)cc2)CC1 | 97.61
CC(=O)N[C@@H](CC(C)C)C(=O)N1CCC(n2cc(CC(C)C)nn2)CC1 | -6.729
O=C(c1sccc1C1CC1)N1CCCN(Cc2cscn2)CC1 | 113.8
CNC(=O)c1csc(-c2ccoc2)n1 | 6.478
Cc1cc(C)n(NC(=O)c2ccccc2F)c(=O)c1 | 67.62
CN(CCC#N)C(=O)C(C)(C)Oc1ccc(C(N)=O)cc1 | 113.2
Cc1cc(N(C)C)nc(C2COCCN2Cc2cc(C)on2)n1 (stereo not drawn) | 106.1
O=C1CCCN1Cc1ncn2c1CN(C(=O)Cc1ccccc1)CCC2 | 99.41
CC(C)c1nc(CN(C)C(=O)C2CC(=O)N(Cc3ccncc3)C2)cs1 (stereo not drawn) | 6.051
Cc1nn(C)c(Cl)c1C1CCCN1C(=O)c1cccc(C#N)c1 (stereo not drawn) | 117.2
CNC(=O)CN1CCC2(CCCN(CC3CCOC3)C2)CC1.O=C(O)C(F)(F)F.O=C(O)C(F)(F)F (stereo not drawn) | 105.4
O=S(=O)(CC1CCOCC1)NCc1ccnc(O)c1 | 1.758
Cc1noc(C)c1CNCc1nn(-c2ccccc2)c2c1CCC2 | -8.034
O=C(NC1CCC1)[C@H]1C[C@@H]2CN(CC3CC3)C[C@H]1O2.O=C(O)C(F)(F)F | 120
COc1ccc(C(=O)N2CC(c3ccncc3)C2)c(OC)c1OC | -3.767
